Test results taken from PubChem BioAssay (NCI).
Compounds without any hit were thinned out: in the full panel of roughly 83,000, 20% have a hit.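 Negative percent growth values reflect cell death: -40 means 40% of the cells present at the start died, and -100 means all died.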 Active and inactive are the calls of the source. How the source made its calls: active means growth percent below 10; inactive means the rest.

Key:
Test in all cases: NCI-60 one-dose screen, 48 h (100 = growth as untreated, 0 = no growth, -100 = all killed)
Settings in all cases: 10 µM unless noted
SK-MEL-2 melanoma = system: SK-MEL-2 melanoma
EKVX NSCLC = system: EKVX NSCLC
SN12C renal = system: SN12C renal
UO-31 renal = system: UO-31 renal
TK-10 renal = system: TK-10 renal
ACHN renal = system: ACHN renal
CAKI-1 renal = system: CAKI-1 renal
A498 renal = system: A498 renal
CCRF-CEM leukemia = system: CCRF-CEM leukemia
MOLT-4 leukemia = system: MOLT-4 leukemia
SR leukemia = system: SR leukemia
RPMI-8226 leukemia = system: RPMI-8226 leukemia
OVCAR-8 ovarian = system: OVCAR-8 ovarian
OVCAR-5 ovarian = system: OVCAR-5 ovarian
OVCAR-4 ovarian = system: OVCAR-4 ovarian
SK-OV-3 ovarian = system: SK-OV-3 ovarian
IGROV1 ovarian = system: IGROV1 ovarian
OVCAR-3 ovarian = system: OVCAR-3 ovarian
HS 578T breast = system: HS 578T breast
NCI/ADR-RES ovarian = system: NCI/ADR-RES ovarian

Measured: growth

O=C1Nc2c(ccc(Cl)c2Cl)/C1=C/c1cc(Br)c(O)c(Br)c1
inactive: SK-MEL-2 melanoma 73.2% | EKVX NSCLC 47.3% | SN12C renal 80.2% | UO-31 renal 60.4% | TK-10 renal 96.7% | ACHN renal 70.8% | CAKI-1 renal 46.8% | A498 renal 48.9% | CCRF-CEM leukemia 69% | MOLT-4 leukemia 63.8% | SR leukemia 39.3% | RPMI-8226 leukemia 14.8% | OVCAR-8 ovarian 51.4% | OVCAR-5 ovarian 87.1% | OVCAR-4 ovarian 64.9% | SK-OV-3 ovarian 63% | IGROV1 ovarian 47% | OVCAR-3 ovarian 27.3% | HS 578T breast 43.5% | NCI/ADR-RES ovarian 32.4%

CS(=O)(=O)c1ccc(-c2cnc3ccc(-c4cccc(S(C)(=O)=O)c4)nn23)cc1
inactive: SK-MEL-2 melanoma 48.3% | EKVX NSCLC 67.5% | SN12C renal 46.8% | UO-31 renal 24.2% | TK-10 renal 40% | ACHN renal 22.4% | CAKI-1 renal 23.2% | CCRF-CEM leukemia 18.4% | SR leukemia 21.1% | RPMI-8226 leukemia 18.8% | OVCAR-8 ovarian 53.1% | OVCAR-5 ovarian 44.2% | OVCAR-4 ovarian 72.8% | SK-OV-3 ovarian 43.4% | IGROV1 ovarian 14% | OVCAR-3 ovarian 33.3% | HS 578T breast 10% | NCI/ADR-RES ovarian 80.9%
active: A498 renal -15.6% | MOLT-4 leukemia 0.943%

NS(=O)(=O)c1ccc(-n2ncc3c(=O)[nH]c(CN4CCN(c5cc6c(cc5F)c(=O)c(C(=O)O)cn6C5CC5)CC4)nc32)cc1
inactive: SK-MEL-2 melanoma 106% | EKVX NSCLC 92.6% | SN12C renal 95% | UO-31 renal 70% | TK-10 renal 119% | ACHN renal 94% | CAKI-1 renal 89.2% | A498 renal 102% | CCRF-CEM leukemia 93.4% | MOLT-4 leukemia 97% | SR leukemia 97.2% | RPMI-8226 leukemia 105% | OVCAR-8 ovarian 97.8% | OVCAR-5 ovarian 97.6% | OVCAR-4 ovarian 104% | SK-OV-3 ovarian 107% | IGROV1 ovarian 92.8% | OVCAR-3 ovarian 107% | HS 578T breast 97.8% | NCI/ADR-RES ovarian 94.4%

CC/C(Cc1ccccc1)=C(/c1ccc(O)cc1)c1ccc(OCCN2CCCC2)cc1
inactive: TK-10 renal 13.1% | A498 renal 54.9% | OVCAR-5 ovarian 19.8% | SK-OV-3 ovarian 63% | IGROV1 ovarian 13.9%
active: SK-MEL-2 melanoma -52.3% | EKVX NSCLC -21.4% | SN12C renal -11.6% | UO-31 renal -79.8% | ACHN renal -68.5% | CAKI-1 renal -72.4% | CCRF-CEM leukemia -33.3% | MOLT-4 leukemia -22.7% | SR leukemia -40.2% | RPMI-8226 leukemia -44.1% | OVCAR-8 ovarian -6.37% | OVCAR-4 ovarian -6.26% | OVCAR-3 ovarian -79.6% | HS 578T breast -28% | NCI/ADR-RES ovarian -8.18%

Cn1c2ccccc2c2c3c(c4c5ccccc5[nH]c4c21)C(=O)N(N)C3=O
inactive: SK-MEL-2 melanoma 99.7% | EKVX NSCLC 77.3% | SN12C renal 52.2% | UO-31 renal 34.8% | TK-10 renal 82.5% | ACHN renal 14.2% | CAKI-1 renal 30.7% | A498 renal 60% | CCRF-CEM leukemia 26.4% | MOLT-4 leukemia 21.1% | RPMI-8226 leukemia 57.2% | OVCAR-8 ovarian 66.7% | OVCAR-5 ovarian 89.3% | OVCAR-4 ovarian 73% | SK-OV-3 ovarian 74% | IGROV1 ovarian 72.7% | OVCAR-3 ovarian 69.6% | HS 578T breast 79.5% | NCI/ADR-RES ovarian 71.6%
active: SR leukemia 5.54%

COc1cc(/C=N\NC(=O)CN2CCN(c3cc4c(cc3F)c(=O)c(C(=O)N/N=C/c3ccc(O)c(OC)c3)cn4C3CC3)CC2)ccc1O
inactive: SK-MEL-2 melanoma 68% | EKVX NSCLC 84.3% | SN12C renal 53.4% | UO-31 renal 76.7% | TK-10 renal 91.7% | ACHN renal 99.2% | CAKI-1 renal 82.8% | A498 renal 85.3% | CCRF-CEM leukemia 18.9% | SR leukemia 33.9% | RPMI-8226 leukemia 31.2% | OVCAR-8 ovarian 61.7% | OVCAR-5 ovarian 98.2% | OVCAR-4 ovarian 47.8% | SK-OV-3 ovarian 106% | IGROV1 ovarian 63.7% | OVCAR-3 ovarian 14.4% | HS 578T breast 63.5% | NCI/ADR-RES ovarian 99.9%
active: MOLT-4 leukemia 5.76%

COc1ccc(OCC(=O)Nc2ccc(-c3nc4ccccc4s3)cc2C)cc1
inactive: SK-MEL-2 melanoma 94.1% | EKVX NSCLC 65% | SN12C renal 88.8% | UO-31 renal 44.7% | TK-10 renal 64.9% | ACHN renal 99.4% | CAKI-1 renal 78.4% | A498 renal 101% | CCRF-CEM leukemia 89.6% | MOLT-4 leukemia 55.9% | SR leukemia 76.1% | RPMI-8226 leukemia 66% | OVCAR-8 ovarian 113% | OVCAR-5 ovarian 78.1% | OVCAR-4 ovarian 55% | SK-OV-3 ovarian 99.5% | IGROV1 ovarian 35.2% | OVCAR-3 ovarian 102% | HS 578T breast 87.8% | NCI/ADR-RES ovarian 85%

Cc1ccc(Nc2nc(N)nc(Nc3ccc4ccccc4c3)n2)cc1
inactive: SK-MEL-2 melanoma 50.6% | EKVX NSCLC 72.1% | SN12C renal 40.3% | UO-31 renal 46.4% | TK-10 renal 69% | ACHN renal 46.6% | CAKI-1 renal 30.3% | A498 renal 17.6% | CCRF-CEM leukemia 27.8% | MOLT-4 leukemia 47.9% | SR leukemia 26.8% | RPMI-8226 leukemia 48.2% | OVCAR-8 ovarian 47.7% | OVCAR-5 ovarian 79.9% | OVCAR-4 ovarian 74.7% | SK-OV-3 ovarian 58.4% | IGROV1 ovarian 51.4% | HS 578T breast 47% | NCI/ADR-RES ovarian 30.6%
active: OVCAR-3 ovarian 8.67%
